# Measured values reported in PubChem BioAssay AID743088 (The Scripps Research Institute Molecular Screening Center, 2013).
# A number with no mark means an inactive call.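 The calls were made as follows: active = binding inhibited by at least 50%, or stimulated by at least 50%, shown as inhibition of -50% or lower; inactive = the rest.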
# Test system: Potassium Channel KATP
# Assay: off-target binding across receptor panel, profiling panel, selectivity assay for AVPR1a antagonist project, biochemical, Panlabs HitProfilingScreen (AID 743088)
# Settings: Panlabs radioligand binding panel, 30 targets, at 10 µM, hits give high values
compound,measurement,value
O=C(C1CCN(c2ccc(Cl)cn2)CC1)N(CC1CC1)c1ccc(Cl)cc1,inhibition of binding,19%
